# Reference: PubChem BioAssay (Tox21)
# A number with no mark means an inactive call. Inconclusive results are not listed. The source made the active and inactive calls. The call rests on the fitted dose curve. Starred links: 1 amine or outer side, 2 acyl side, 3 side chain; linkers in the order of their positions; H or OH if unused. Positions of bridges follow the written chain, without caps; N, C: chain ends. Non-standard residues stand in square brackets, D forms with d. Residues, ends and D or L forms follow the SMILES beside them. Chains are numbered I, II in the order given. Actinocin(9to1) = Cc1c2oc3c(C)ccc(C(=O)[*:1])c3nc-2c(C(=O)[*:2])c(N)c1=O; NMeV = CN[C@H](C(=O)O)C(C)C; Sar = CNCC(=O)O
# Target: Acetylcholinesterase (Homo sapiens) (UniProt P22303)
# Test: Acetylcholinesterase (AChE) small molecule antagonists: colormetric cell-based qHTS assay (AID 1347395); further: nearly all actives have a fitted effect of over 30% in size
# Conditions: SH-SY5Y cells AChE activity, colorimetric (Ellman); series mostly up to 115 µM; activity, negative = inhibition: at the top concentration
# Procedure, shortened: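 AChE inhibition read colorimetrically via DTNB–thiocholine in SH-SY5Y cells. Compound 30 min, substrate 90 min, both 37 C.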
# On the % scale 0 is the no-effect control and ±100 the full control effect.
# Chain of Acetylcholinesterase (Homo sapiens) (P22303 whole entry, looked up): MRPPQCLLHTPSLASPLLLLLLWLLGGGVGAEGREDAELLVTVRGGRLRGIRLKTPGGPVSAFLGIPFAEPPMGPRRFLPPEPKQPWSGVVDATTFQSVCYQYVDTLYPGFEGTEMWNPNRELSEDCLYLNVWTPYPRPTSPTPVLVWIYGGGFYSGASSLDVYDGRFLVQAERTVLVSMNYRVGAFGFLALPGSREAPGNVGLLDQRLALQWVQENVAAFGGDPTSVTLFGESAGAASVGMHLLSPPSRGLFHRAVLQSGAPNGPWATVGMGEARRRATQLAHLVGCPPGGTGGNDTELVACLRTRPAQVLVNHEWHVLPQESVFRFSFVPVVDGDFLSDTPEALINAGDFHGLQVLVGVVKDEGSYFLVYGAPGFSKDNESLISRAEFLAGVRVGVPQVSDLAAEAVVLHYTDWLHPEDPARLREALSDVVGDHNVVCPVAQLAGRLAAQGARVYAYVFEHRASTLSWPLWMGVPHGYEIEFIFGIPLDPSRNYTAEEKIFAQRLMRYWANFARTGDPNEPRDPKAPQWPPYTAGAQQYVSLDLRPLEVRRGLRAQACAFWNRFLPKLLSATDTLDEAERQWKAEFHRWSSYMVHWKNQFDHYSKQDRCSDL
Structure (SMILES),"activity, negative = inhibition",Potency
CC(C)CC(=O)O,1.6%,–
CC(C)(c1cc(Br)c(OCC(Br)CBr)c(Br)c1)c1cc(Br)c(OCC(Br)CBr)c(Br)c1 (stereo not given),1% [at 52.9 µM],–
O=C(O)Cn1c(=O)n(Cc2ccc(Br)cc2F)c(=O)c2ccc(Cl)cc21,–,inactive
O=C(O)CNCC(=O)O,1.88% [at 10.5 µM],–
O=C1O[C@H]([C@@H](O)CO)C(O)=C1O,–,inactive
CC1(C)OC[C@@H](COC(=O)CCc2ccc(OC[C@@H](O)CNCCNC(=O)N3CCOCC3)cc2)O1,2.29% [at 52.9 µM],–
Nc1ccc(N)c2c1C(=O)c1ccccc1C2=O,1.88%,–
CCCCC(CC)CN1C(=O)C2C3C=CC(C3)C2C1=O (stereo not given),-0.221%,–
Nc1c(CC(=O)O)cccc1C(=O)c1ccc(Br)cc1,3.84% [at 52.9 µM],–
NC(=O)c1ccccc1O,–,inactive
C=CCOC(=O)CCC1CCCCC1,0.736%,–
"Cc1c2oc3c(C)ccc(C(=O)N[C@@H]4C(=O)N[C@H](C(C)C)C(=O)N5CCC[C@H]5C(=O)N(C)CC(=O)N(C)[C@@H](C(C)C)C(=O)O[C@@H]4C)c3nc-2c(C(=O)N[C@@H]2C(=O)N[C@H](C(C)C)C(=O)N3CCC[C@H]3C(=O)N(C)CC(=O)N(C)[C@@H](C(C)C)C(=O)O[C@@H]2C)c(N)c1=O (I: T[dV]P[Sar][NMeV] / II: T[dV]P[Sar][NMeV]; ester I:1-I:C, II:1-II:C; linker I:N-II:N via Actinocin(9to1))",–,inactive
C#C[C@]1(O)CC[C@H]2[C@@H]3CCc4cc(O)ccc4[C@H]3CC[C@@]21C,–,inactive
O=C(Oc1ccccc1C(=O)O)c1ccccc1O,1.66% [at 52.9 µM],–
CCCNC(C)C(=O)Nc1c(C)csc1C(=O)OC (stereo not given),-0.841% [at 52.9 µM],–
Cc1ccc(S(=O)(=O)O)c(C)c1,-2.98%,–
CCCCCOC(=O)COc1cc(N2C(=O)C3=C(CCCC3)C2=O)c(F)cc1Cl,-2.61%,–
Fc1ccc([C@@H]2CCNC[C@H]2COc2ccc3c(c2)OCO3)cc1,-0.617% [at 52.9 µM],–
c1ccc(CNCCNCc2ccccc2)cc1,0.482% [at 52.9 µM],–
C[Si](C)(C)O[Si](C)(C)O[Si](C)(C)C,1.93%,–

Structure (SMILES),"activity, negative = inhibition",Potency
CC1=C(C=O)C(C)(C)CCC1,0.91%,–
CCOCCn1c(N2CCCN(C)CC2)nc2ccccc21,-1.2% [at 52.9 µM],–
C[N+]1(CC2COC(c3ccccc3)(c3ccccc3)O2)CCCCC1 (stereo not given),-0.268% [at 23.6 µM],–
Oc1ccc(-c2ccccc2)c(Cl)c1,3.11%,–
OC[C@H]1O[C@H](O[C@]2(CCl)O[C@H](CCl)[C@@H](O)[C@@H]2O)[C@H](O)[C@@H](O)[C@H]1Cl,–,inactive
CCOCCn1c(C2CCN(CCc3ccc(C(C)(C)C(=O)O)cc3)CC2)nc2ccccc21,4.77% [at 52.9 µM],–
C[C@@H](O[C@H]1OCCN(Cc2n[nH]c(=O)[nH]2)[C@H]1c1ccc(F)cc1)c1cc(C(F)(F)F)cc(C(F)(F)F)c1,3.52% [at 52.9 µM],–
C=C[Si](OC)(OC)OC,-1.81%,–
Oc1ccc(Cc2ccccc2O)cc1,–,inactive
C=C[Si]1(C)O[Si](C)(C=C)O[Si](C)(C=C)O[Si](C)(C=C)O1 (stereo not given),-3.07%,–
Cc1ccc(S(=O)(=O)N=C=O)cc1,–,inactive
CCCCCCOC(=O)c1ccc(O)cc1,–,inactive
CN1CCN(c2c(F)cc3c(=O)c(C(=O)O)cn4c3c2SCC4)CC1,-0.609% [at 52.9 µM],–
CC/C(=C\C(=N/O)C(N)=O)C(C)[N+](=O)[O-] (stereo not given),-0.91%,–
C[C@H]1C[C@@H]2[C@H]([C@@H](O)C[C@@]3(C)[C@H]2CC[C@]3(O)C(=O)CO)[C@@]2(C)C=CC(=O)C=C12,-2.81% [at 52.9 µM],–
COc1cc(O)c(C(=O)c2ccccc2)cc1S(=O)(=O)O,–,inactive
CC(C=O)c1ccccc1 (stereo not given),0.679%,–
CCCCCCOc1ccc(O)cc1,0.959%,–
CCCCCCCC(C)=O,-0.257%,–
CCCC(=O)CC,-0.096%,–

# Target: Acetylcholinesterase (Homo sapiens) (UniProt P22303)
# Test: Acetylcholinesterase (AChE) small molecule antagonists: enzyme-based qHTS assay (AID 1347397); further: nearly all actives have a fitted effect of over 55% in size
# Conditions: Potency: AChE enzyme activity inhibition; outcome: AChE enzyme activity inhibition; series mostly up to 115 µM; activity change, negative = inhibition: at the top concentration
# Procedure, shortened: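 In this quantitative HTS, compounds from the Tox21 10K collection were preincubated 30 min at ambient temperature with recombinant human AChE dispensed at 50 mU/mL. Hydrolysis of acetylthiocholine was then followed for 10 min by DTNB colour development.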
Structure (SMILES),"activity change, negative = inhibition",Potency
CC(C)CC(=O)O,0%,–
CC(C)(c1cc(Br)c(OCC(Br)CBr)c(Br)c1)c1cc(Br)c(OCC(Br)CBr)c(Br)c1 (stereo not given),-3.41% [at 53 µM],–
O=C(O)Cn1c(=O)n(Cc2ccc(Br)cc2F)c(=O)c2ccc(Cl)cc21,–,inactive
O=C(O)CNCC(=O)O,-0.541% [at 10.5 µM],–
O=C1O[C@H]([C@@H](O)CO)C(O)=C1O,–,inactive
CC1(C)OC[C@@H](COC(=O)CCc2ccc(OC[C@@H](O)CNCCNC(=O)N3CCOCC3)cc2)O1,0% [at 53 µM],–
Nc1ccc(N)c2c1C(=O)c1ccccc1C2=O,-9.09%,–
CCCCC(CC)CN1C(=O)C2C3C=CC(C3)C2C1=O (stereo not given),0.454%,–
Nc1c(CC(=O)O)cccc1C(=O)c1ccc(Br)cc1,0.296% [at 53 µM],–
NC(=O)c1ccccc1O,–,inactive
C=CCOC(=O)CCC1CCCCC1,-0.774%,–
"Cc1c2oc3c(C)ccc(C(=O)N[C@@H]4C(=O)N[C@H](C(C)C)C(=O)N5CCC[C@H]5C(=O)N(C)CC(=O)N(C)[C@@H](C(C)C)C(=O)O[C@@H]4C)c3nc-2c(C(=O)N[C@@H]2C(=O)N[C@H](C(C)C)C(=O)N3CCC[C@H]3C(=O)N(C)CC(=O)N(C)[C@@H](C(C)C)C(=O)O[C@@H]2C)c(N)c1=O (I: T[dV]P[Sar][NMeV] / II: T[dV]P[Sar][NMeV]; ester I:1-I:C, II:1-II:C; linker I:N-II:N via Actinocin(9to1))",–,inactive
C#C[C@]1(O)CC[C@H]2[C@@H]3CCc4cc(O)ccc4[C@H]3CC[C@@]21C,–,inactive
O=C(Oc1ccccc1C(=O)O)c1ccccc1O,0.103% [at 53 µM],–
CCCNC(C)C(=O)Nc1c(C)csc1C(=O)OC (stereo not given),0% [at 53 µM],–
Cc1ccc(S(=O)(=O)O)c(C)c1,2.41%,–
CCCCCOC(=O)COc1cc(N2C(=O)C3=C(CCCC3)C2=O)c(F)cc1Cl,-1.79%,–
Fc1ccc([C@@H]2CCNC[C@H]2COc2ccc3c(c2)OCO3)cc1,0% [at 53 µM],–
c1ccc(CNCCNCc2ccccc2)cc1,-0.277% [at 53 µM],–
C[Si](C)(C)O[Si](C)(C)O[Si](C)(C)C,0.657%,–

Structure (SMILES),"activity change, negative = inhibition",Potency
CC1=C(C=O)C(C)(C)CCC1,1.1%,–
CCOCCn1c(N2CCCN(C)CC2)nc2ccccc21,0.674% [at 53 µM],–
C[N+]1(CC2COC(c3ccccc3)(c3ccccc3)O2)CCCCC1 (stereo not given),0.437% [at 23.6 µM],–
Oc1ccc(-c2ccccc2)c(Cl)c1,0.645%,–
OC[C@H]1O[C@H](O[C@]2(CCl)O[C@H](CCl)[C@@H](O)[C@@H]2O)[C@H](O)[C@@H](O)[C@H]1Cl,–,inactive
CCOCCn1c(C2CCN(CCc3ccc(C(C)(C)C(=O)O)cc3)CC2)nc2ccccc21,-0.0925% [at 53 µM],–
C[C@@H](O[C@H]1OCCN(Cc2n[nH]c(=O)[nH]2)[C@H]1c1ccc(F)cc1)c1cc(C(F)(F)F)cc(C(F)(F)F)c1,-3.87% [at 53 µM],–
C=C[Si](OC)(OC)OC,-0.409%,–
Oc1ccc(Cc2ccccc2O)cc1,–,inactive
C=C[Si]1(C)O[Si](C)(C=C)O[Si](C)(C=C)O[Si](C)(C=C)O1 (stereo not given),0.287%,–
Cc1ccc(S(=O)(=O)N=C=O)cc1,–,inactive
CCCCCCOC(=O)c1ccc(O)cc1,–,inactive
CN1CCN(c2c(F)cc3c(=O)c(C(=O)O)cn4c3c2SCC4)CC1,-0.874% [at 53 µM],–
CC/C(=C\C(=N/O)C(N)=O)C(C)[N+](=O)[O-] (stereo not given),0.275%,–
C[C@H]1C[C@@H]2[C@H]([C@@H](O)C[C@@]3(C)[C@H]2CC[C@]3(O)C(=O)CO)[C@@]2(C)C=CC(=O)C=C12,–,inactive
COc1cc(O)c(C(=O)c2ccccc2)cc1S(=O)(=O)O,–,inactive
CC(C=O)c1ccccc1 (stereo not given),0.407%,–
CCCCCCOc1ccc(O)cc1,1.31%,–
CCCCCCCC(C)=O,-0.0061%,–
CCCC(=O)CC,0.409%,–
